Compound activity: PubChem, National Center for Advancing Translational Sciences (NCATS)
SARS PLpro yeast: inhibitors of SARS-CoV papain-like protease in yeast; Potency, µM (titrated, usually from 32.9 µM), without a hit: top-dose activity, positive = growth rescue, hits mostly activators; 330,000 tested, 0.19% active; AID 485353; S. cerevisiae expressing SARS-CoV PLpro, growth rescue; calls by dose curve; further: 0% is about no effect; nearly all actives have a fitted effect of over 55% in size
AmpC no deterg: AmpC beta-lactamase inhibition without detergent | AmpC nitrocefin hydrolysis, absorbance 480 nm, 0.0001% Triton | 330,000 tested, 0.52% active | P00811 | Potency, µM (titrated, usually from 57.1 µM), inactives show at the highest dose activity change, negative = inhibition, actives largely listed as inhibitors;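 further: plate controls were no compound for no effect and no enzyme for full effect; nearly all actives have a fitted effect of over 20% in size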
Target sequence (P00811 whole entry, looked up): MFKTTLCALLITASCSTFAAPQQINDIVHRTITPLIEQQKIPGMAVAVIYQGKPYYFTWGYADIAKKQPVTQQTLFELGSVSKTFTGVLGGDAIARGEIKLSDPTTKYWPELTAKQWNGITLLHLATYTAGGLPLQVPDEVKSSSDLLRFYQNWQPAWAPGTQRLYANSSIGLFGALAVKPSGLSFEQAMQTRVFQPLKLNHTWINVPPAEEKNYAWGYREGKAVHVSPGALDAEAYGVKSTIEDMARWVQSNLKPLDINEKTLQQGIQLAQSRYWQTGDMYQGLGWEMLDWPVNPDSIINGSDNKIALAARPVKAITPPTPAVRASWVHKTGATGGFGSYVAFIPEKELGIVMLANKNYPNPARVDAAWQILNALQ
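20 mM phosphate pH 7.0 + 0.01% (detergent screen) or 0.0001% Triton X-100; 5.3 nM AmpC reagent; cpd preinc 15 min RT; nitrocefin (800 uM stock) to start; A480 q20 s × 4 min; Activity was normalised to no-enzyme and no-compound control wells.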
Sm TGR inh: S. mansoni TGR enzyme inhibition; purified TGR, DTNB reduction, TNB absorbance 405 nm; Q962Y6; Potency, µM (top dose mostly 114 µM), for inactives: at the top dose activity change, negative = inhibition, most hits filed as inhibitors; AID 485364; 360,000 tested, 3% active; further: on the % scale 0 is the no-effect control and ±100 the full control effect; nearly all actives have a fitted effect of over 60% in size
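First, TGR (20 nM dispensed) and NADPH were mixed with compound. Second, a 15 min room-temperature incubation followed. Third, further NADPH and then DTNB were added to start the reaction. Finally, TNB absorbance was monitored kinetically.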
AmpC inh detg: AmpC beta-lactamase inhibition with detergent present; P00811; AmpC hydrolysis of nitrocefin, absorbance 480 nm, 0.01% Triton; Potency, µM (doses to about 114 µM), for inactives: top-dose activity change, negative = inhibition, usual class: inhibitors; 370,000 tested, 0.041% active;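 further: 0% = no-compound wells and -100% = no-enzyme wells; nearly all actives have a fitted effect of over 25% in size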
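20 mM phosphate pH 7.0 + 0.01% (detergent screen) or 0.0001% Triton X-100; 5.3 nM AmpC reagent; cpd preinc 15 min RT; nitrocefin (800 uM stock) to start; A480 q20 s × 4 min; Activity was normalised to no-enzyme and no-compound control wells.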
Pf growth 96h: P. falciparum growth inhibition at 96 hour, primary screen for plastid delayed-death inhibitors | P. falciparum luciferase reporter growth, 96 h | Potency, µM (series often up to 28.7 µM), for the others: at the top dose activity change, negative = inhibition, hits mostly inhibitors | 320,000 tested, 6.9% active; further: on the % scale 0 is the no-effect control and ±100 the full control effect
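Plates of compound plus infected erythrocytes (2% hematocrit, 0.05% parasitemia final) incubate 96 hours, 37 C, 5% CO2. Detection reagent added; reduced luminescence from the parasites' luciferase reporter flags inhibition.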
Pf growth 48h: inhibits P. falciparum growth in the first generation, 48 h | P. falciparum luciferase growth in erythrocytes, 48 h | Potency, µM (highest dose often 28.7 µM), for inactives: at the top dose activity change, negative = inhibition, most hits filed as inhibitors | 310,000 tested, 5.9% active | AID 504832; further: on the % scale 0 is the no-effect control and ±100 the full control effect
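Read-out is firefly luciferase luminescence from an integrated reporter in P. falciparum, so falling signal marks reduced parasite growth. Infected erythrocytes were at 2% hematocrit and 0.1% parasitemia (final) in Albumax-supplemented RPMI 1640.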
* marks the source's active call; other numbers are inactive results; ? = inconclusive; nt = no result given; [ ] = remark or other dose. Most compounds without a hit are left out; they make up all but 12% or so of the library. Unless noted, the call rests on the fitted dose curve; in most records, active means well fitted curve in the direction sought with a large enough effect; inconclusive means small, poorly fitted or top-dose-only effect, or another doubt; inactive means no such curve, though single readings can be large; an effect the other way counts as inactive or inconclusive. Potency means the concentration at half of the fitted maximal effect.

SMILES	SARS PLpro yeast	AmpC no deterg	Sm TGR inh	AmpC inh detg	Pf growth 96h	Pf growth 48h
Cc1cc(C)nc(SCc2nnc(SCC(=O)Nc3nc(-c4ccccc4)cs3)n2C)n1	?	-45.1%	?	-7.4%	-26.7%	?
COc1ccc(OCC(=O)Nc2c3c(nn2-c2ccc(OC)cc2)CS(=O)(=O)C3)cc1	-0.4%	-9.6%	2.5%	-14.3%	-6.3%	76.8%
CC(=Nc1ccc(C)c(C)c1)C1=C(O)CCC1=O	-3.2%	-12.9%	4.4%	-5.8%	12.9%	nt
CN(C)/C=C1/C=C(c2ccccc2)OC1=O	-9.7%	-10.3%	31.6µM*	?	1.3%	nt
O=[N+]([O-])c1ccc2c(c1)nc1n2CCSC1	-3.0%	-4.2%	28.7%	-1.5%	24.7%	14.8%
Clc1ccccc1CN1CCN(/N=C/C=C\c2ccco2)CC1	0.6%	-5.3%	50.1µM*	-0.4%	21.7%	43.4%
COc1cc(/C=C(\C#N)c2ccccn2)ccc1OCc1ccc(Cl)cc1	41.8%	-36.7%	-0.9%	-8.4%	5.22µM*	6.57µM*
O=C(N/N=C/c1nn(-c2ccccc2)cc1-c1ccc(Cl)cc1)c1ccncc1	-0.6%	-17.1%	42.3%	?	?	2.08µM*
Cc1ccc(/C=N/NS(=O)(=O)c2ccccc2)o1	-7.0%	-6.6%	-12.8%	?	0.0%	8.2%
CCCCCNC(=O)c1ccc2c(=O)n(CC3CCCO3)c(=S)[nH]c2c1 (stereo not drawn)	1.7%	-23.6%	-5.7%	3.9%	-22.7%	?
CC(CN1CCN(Cc2ccccc2)CC1)OC(=O)c1ccco1 (stereo not drawn)	7.5%	0.2%	-2.6%	4.1%	41.3%	-1.4%
CCOc1cc(/C=C2\CCCC(C(=O)C(F)(F)F)=C2O)ccc1O	-3.1%	-30.4%	?	-3.5%	-4.7%	?
C/C(CC(=O)Nc1cccc(Cl)c1Cl)=N\NC(=O)c1ccccc1C	0.6%	-44.1%	-27.5%	3.1%	?	?
O=C(N/N=C/c1cc([N+](=O)[O-])ccc1O)c1cccc2cc[nH]c12	4.8%	?	12.9%	10.1%	3.7µM*	?
Nc1nc(-c2ccc(Cl)cc2)cc(C(F)(F)F)n1	-1.7%	-9.0%	1.4%	-2.0%	7.38µM*	26.7%
NNC(=O)c1[nH]c(-c2ccccc2)cc1-c1ccccc1	3.4%	-22.2%	0.0%	-9.3%	?	?
O=C(NCc1ccco1)c1c(F)c(F)c(F)c(C(=O)NCc2ccco2)c1F	0.2%	-22.1%	44.7µM*	-4.9%	31.7%	27.3%
COCCn1c(C)cc(C(=O)COC(=O)CCN2C(=O)c3ccccc3C2=O)c1C	-0.4%	26.4%	-21.2%	2.4%	36.6%	26.2%
O=C(O)CSC1CC(=O)N(c2ccc(Cl)c(Cl)c2)C1=O (stereo not drawn)	-36.4%	-23.2%	17.8µM*	?	?	4.8%
N#C/C(=C/C=C/c1ccccc1)C(=O)Nc1ccccc1	9.3%	12.6%	0.0%	-4.2%	?	3.29µM*
COc1ccccc1CNc1nccn(-c2ccccc2)c1=O	nt	nt	-2.1%	-4.4%	nt	nt
CCOC(=O)c1c(-c2ccc(C)o2)csc1NC(=S)NC(=O)c1ccc(F)cc1	7.7%	-19.0%	-13.1%	-7.1%	7.38µM*	8.28µM*
Cc1ccc(S(=O)(=O)NCCc2nc3ccccc3[nH]2)cc1	-2.2%	-18.6%	0.0%	1.6%	?	8.9%
Brc1ccccc1C1=Nn2c(nnc2-c2ccco2)SC1	2.2%	-30.6%	-26.8%	2.9%	-0.2%	2.3%
Oc1cccc2ccc(Nc3ccccn3)nc12	-21.6%	-14.0%	3.5%	-7.6%	nt	0.37µM*
SMILES	SARS PLpro yeast	AmpC no deterg	Sm TGR inh	AmpC inh detg	Pf growth 96h	Pf growth 48h
CN(C(=O)COC(=O)c1ccccc1NCc1ccco1)c1c(N)n(Cc2ccccc2)c(=O)[nH]c1=O	-0.4%	126.0%	0.5%	?	?	?
Cc1cccc(C)c1NC(=O)CN1CCN(CC(=O)NCC2(N3CCCCC3)CCCCC2)CC1	0.5%	-16.5%	0.7%	8.4%	1.9%	?
COc1ccc(-c2cn3ccccc3n2)cc1	-3.5%	-5.8%	4.0%	2.0%	-9.7%	115.1%
Cc1cccc(CCNC(=O)c2ccc3c(c2)nc2n3CCCCC2)c1	nt	nt	-5.3%	5.7%	nt	nt
S=c1nc(C2CCCCC2)[nH]c2ccccc12	0.1%	-17.4%	-6.5%[57.1 µM]	-0.7%	2.33µM*	-13.0%
O=C(c1ccc([N+](=O)[O-])s1)N1CCN(c2cccc(Cl)c2)CC1	-102.2%	-35.3%	?	-2.4%	11.7µM*	?
CCOc1ccc(-n2c(C)cc(C(=O)CCl)c2C)cc1	-7.2%	-14.4%	4.47µM*	-0.8%	?	3.7%
CC(Oc1ccc(Cl)cc1Cl)c1nc(-c2ccc(NC(=O)c3ccncc3)cc2)no1 (stereo not drawn)	-16.2%	57.2%	-5.6%	-10.7%	9.28µM*	14.7µM*
S=C(Nc1ccc(Cl)cc1)c1nc2ccccc2[nH]1	-42.2%	-54.6%	-1.2%	-13.6%	?	-42.1%
CCOC(=O)c1sc2ccccc2c1S(=O)(=O)N1CCN(c2cccc(C)c2)C(C)C1 (stereo not drawn)	nt	nt	-1.7%	23.6%	nt	nt
Cc1ccc(C)c(-c2csc(NC(=O)c3cnccn3)n2)c1	-0.3%	-9.4%	1.4%	?	11.7µM*	?
COc1cc(C(=O)N(c2ccc(C)c(C)c2)C2C=CS(=O)(=O)C2)cc(OC)c1OC (stereo not drawn)	0.5%	32.3%	4.0%	-6.0%	30.5%[1.15 µM]	-8.1%
O=C(c1ccc(S(=O)(=O)c2ccccc2)cc1)N1CCc2ccccc2C1	3.4%	-19.0%	2.5%	-7.3%	56.2%	-8.2%
Cc1cccc(N=C2NN=C(c3c(C)[nH]c4ccccc34)CS2)c1	9.2%	-1.3%	-3.2%	-13.2%	1.47µM*	2.62µM*
Cc1ccc2c(c1)c1c(c(=O)n(Cc3ccccc3)c(=O)n1CC(=O)NCc1ccccc1Cl)n2C	nt	nt	6.4%	4.3%	nt	nt
